Results from the supplement of paper PMC10849652.
Of roughly 7,900 targets only a part is listed; those with a hit were picked by preference. About 0.6% of all pairs of compound and target were hits.

Experiments:
Assay in all cases: log2 fold change, soluble protein after heating vs DMSO (PISA); higher = thermal stabilisation; K562 cells, 10 uM, 30 min; active = over 0.2 and 3.5 SD of the protein, either way, in both replicates (recomputed)
[1] = compound: C1=CC=C(C=C1)[C@H](COC2=CC3=C(C=C2)NC(=O)N3)NC(=O)C4=CC=CN(C4=O)CC5=CC(=C(C=C5)F)F
How it was run: (§1)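 Values are thermal stability changes relative to control samples and are taken from duplicates. They are stated as log2 fold changes. Before quantification by TMTpro 16plex LC-MS/MS with equalised channel sums, K562 cells at 2×10^6 cells/mL were treated with 10 μM compound for 30 min, heated in aliquots for 3 min across 48°C-58°C, pooled, extracted in PBS with 0.5% NP-40 at 4°C, and centrifuged at 21,000xg for 90 min to give the soluble supernatant.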

[2] = compound: CC1=C(SC2=C1C(=N[C@H](C3=NN=C(N32)C)CC(=O)N)C4=CC=C(C=C4)Cl)C
How it was run: as §1

[3] = compound: CC1=C2C(=CC=C1)N=C(N(C2=O)C3=CC=CC=C3C)CN4C=NC5=C(N=CN=C54)N
How it was run: as §1

[4] = compound: Cc1sc2c(c1C)C(c1ccc(Cl)cc1)=N[C@@H](CC(=O)OC(C)(C)C)c1nnc(C)n1-2
How it was run: as §1

[5] = compound: c1ccc([C@@H]2C[C@H]2NC2CCNCC2)cc1
How it was run: as §1

Measured: log2 fold change

MRPS25 (UniProt P82663)
inactive: [1] -0.002 | [2] -0.05 | [3] -0.067 | [4] 0.059 | [5] 0.014

MORC2 (UniProt Q9Y6X9)
inactive: [1] -0.293

NA, A0A494C071
inactive: [1] -0.172 | [2] -0.016 | [3] 0.236 | [4] 0.07 | [5] 0.072

NA, A0A0B4J2A0
inactive: [1] -0.035 | [2] -0.005 | [3] 0.015 | [4] -0.097 | [5] -0.007

MYSM1 (UniProt Q5VVJ2)
inactive: [1] 0.07

NUMB (UniProt P49757)
inactive: [1] 0 | [2] 0.035 | [3] 0.046 | [4] 0.023 | [5] -0.009

MRPL47 (UniProt Q9HD33)
inactive: [1] 0.042 | [2] -0.108 | [3] -0.131 | [4] 0.087 | [5] -0.01

NT5DC1 (UniProt Q5TFE4)
Sequence of UniProt Q5TFE4 (Q5TFE4 whole entry, looked up): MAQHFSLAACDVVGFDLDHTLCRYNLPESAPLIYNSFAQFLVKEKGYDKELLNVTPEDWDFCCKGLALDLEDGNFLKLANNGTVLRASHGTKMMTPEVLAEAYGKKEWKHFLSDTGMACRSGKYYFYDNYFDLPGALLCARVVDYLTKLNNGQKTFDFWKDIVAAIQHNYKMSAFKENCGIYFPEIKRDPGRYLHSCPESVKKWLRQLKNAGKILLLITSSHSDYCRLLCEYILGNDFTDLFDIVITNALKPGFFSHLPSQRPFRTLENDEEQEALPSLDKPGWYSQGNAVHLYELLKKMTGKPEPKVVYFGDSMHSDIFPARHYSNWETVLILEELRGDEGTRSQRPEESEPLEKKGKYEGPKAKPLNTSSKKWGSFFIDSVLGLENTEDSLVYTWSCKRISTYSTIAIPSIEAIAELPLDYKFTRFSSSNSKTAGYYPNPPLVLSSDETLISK
inactive: [1] -0.036 | [2] 0.075 | [3] 0.006 | [4] 0.021 | [5] 0.011

NRF1 isoform 4 (UniProt Q16656)
Sequence of UniProt Q16656 (Q16656 whole entry, looked up): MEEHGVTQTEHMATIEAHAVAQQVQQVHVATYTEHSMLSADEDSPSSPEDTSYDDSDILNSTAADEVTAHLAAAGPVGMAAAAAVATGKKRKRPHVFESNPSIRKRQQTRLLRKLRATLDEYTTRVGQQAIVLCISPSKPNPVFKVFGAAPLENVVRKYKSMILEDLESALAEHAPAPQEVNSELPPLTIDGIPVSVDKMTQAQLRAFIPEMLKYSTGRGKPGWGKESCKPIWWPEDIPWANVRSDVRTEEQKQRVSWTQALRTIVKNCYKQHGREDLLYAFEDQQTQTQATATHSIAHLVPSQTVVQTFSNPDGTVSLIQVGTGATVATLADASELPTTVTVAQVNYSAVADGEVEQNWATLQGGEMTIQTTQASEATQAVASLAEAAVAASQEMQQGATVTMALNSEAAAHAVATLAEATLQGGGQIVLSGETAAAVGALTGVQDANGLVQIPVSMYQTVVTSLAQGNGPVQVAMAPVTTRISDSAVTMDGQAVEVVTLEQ
inactive: [1] -0.045 | [2] 0.001 | [3] 0.085 | [4] -0.043 | [5] -0.039

NRGN (UniProt Q92686)
inactive: [1] 0.048

NCOR1 (UniProt O75376)
inactive: [1] -0.102 | [2] 0.06 | [3] 0.002 | [4] 0.016 | [5] -0.111

NDUFA7 (UniProt O95182)
Sequence of UniProt O95182 (O95182 whole entry, looked up): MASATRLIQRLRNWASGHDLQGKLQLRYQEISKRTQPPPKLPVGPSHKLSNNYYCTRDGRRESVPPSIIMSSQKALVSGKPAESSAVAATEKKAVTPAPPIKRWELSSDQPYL
inactive: [1] 0.007 | [2] 0.002 | [3] 0.007 | [4] 0.008 | [5] 0.034

NAP1L1 (UniProt P55209)
inactive: [1] -0.072 | [2] 0.003 | [3] 0.17 | [4] 0.013 | [5] 0.009

NELFB isoform 2 (UniProt Q8WX92)
Sequence of UniProt Q8WX92 (Q8WX92 whole entry, looked up): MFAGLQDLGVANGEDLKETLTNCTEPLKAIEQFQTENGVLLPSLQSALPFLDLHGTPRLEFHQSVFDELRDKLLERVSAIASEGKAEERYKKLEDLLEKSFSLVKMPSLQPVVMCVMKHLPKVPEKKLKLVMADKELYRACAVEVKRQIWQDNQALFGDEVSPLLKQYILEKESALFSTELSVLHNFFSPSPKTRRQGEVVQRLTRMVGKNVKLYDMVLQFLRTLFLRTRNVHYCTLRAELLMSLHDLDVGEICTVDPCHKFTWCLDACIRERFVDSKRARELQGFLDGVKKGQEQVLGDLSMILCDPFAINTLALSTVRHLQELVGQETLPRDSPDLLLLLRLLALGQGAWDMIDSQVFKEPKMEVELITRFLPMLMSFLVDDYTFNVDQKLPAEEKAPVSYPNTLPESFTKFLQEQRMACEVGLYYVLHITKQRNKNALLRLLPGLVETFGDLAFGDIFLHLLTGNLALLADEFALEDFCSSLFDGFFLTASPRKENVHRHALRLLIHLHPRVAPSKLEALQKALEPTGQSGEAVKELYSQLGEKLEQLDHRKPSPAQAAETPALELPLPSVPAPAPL
inactive: [1] -0.098 | [2] 0.12 | [3] 0.123 | [4] -0.05 | [5] -0.023

NTMT1 (UniProt Q9BV86)
inactive: [1] 0.001 | [2] 0.034 | [3] 0.079 | [4] -0.118 | [5] -0.049

MSH2 (UniProt P43246)
inactive: [1] -0.041 | [2] 0.051 | [3] 0.105 | [4] -0.037 | [5] 0.01

NFYC (UniProt Q13952)
inactive: [1] 0.002 | [2] 0.063 | [3] 0.036 | [4] 0.014 | [5] -0.014

OXSM (UniProt Q9NWU1)
Sequence of UniProt Q9NWU1 (Q9NWU1 whole entry, looked up): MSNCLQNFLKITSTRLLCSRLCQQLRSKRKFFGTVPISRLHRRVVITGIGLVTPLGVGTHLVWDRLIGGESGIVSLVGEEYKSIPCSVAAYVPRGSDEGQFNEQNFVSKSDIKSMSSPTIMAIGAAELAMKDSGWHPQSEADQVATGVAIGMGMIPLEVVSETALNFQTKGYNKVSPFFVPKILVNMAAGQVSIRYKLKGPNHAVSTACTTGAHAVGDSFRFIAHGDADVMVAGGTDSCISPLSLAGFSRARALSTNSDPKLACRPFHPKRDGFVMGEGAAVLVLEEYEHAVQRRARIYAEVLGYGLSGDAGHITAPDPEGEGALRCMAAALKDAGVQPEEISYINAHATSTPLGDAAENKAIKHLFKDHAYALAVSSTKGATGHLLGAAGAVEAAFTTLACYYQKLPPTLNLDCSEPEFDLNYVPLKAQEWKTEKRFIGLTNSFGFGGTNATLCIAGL
inactive: [1] 0.072 | [2] -0.007 | [3] 0.045 | [4] -0.007 | [5] 0.036

OSBPL8 (UniProt Q9BZF1)
inactive: [1] -0.051 | [2] -0.071 | [3] 0.007 | [4] -0.018 | [5] -0.002

PACS1 (UniProt Q6VY07)
Sequence of UniProt Q6VY07 (Q6VY07 whole entry, looked up): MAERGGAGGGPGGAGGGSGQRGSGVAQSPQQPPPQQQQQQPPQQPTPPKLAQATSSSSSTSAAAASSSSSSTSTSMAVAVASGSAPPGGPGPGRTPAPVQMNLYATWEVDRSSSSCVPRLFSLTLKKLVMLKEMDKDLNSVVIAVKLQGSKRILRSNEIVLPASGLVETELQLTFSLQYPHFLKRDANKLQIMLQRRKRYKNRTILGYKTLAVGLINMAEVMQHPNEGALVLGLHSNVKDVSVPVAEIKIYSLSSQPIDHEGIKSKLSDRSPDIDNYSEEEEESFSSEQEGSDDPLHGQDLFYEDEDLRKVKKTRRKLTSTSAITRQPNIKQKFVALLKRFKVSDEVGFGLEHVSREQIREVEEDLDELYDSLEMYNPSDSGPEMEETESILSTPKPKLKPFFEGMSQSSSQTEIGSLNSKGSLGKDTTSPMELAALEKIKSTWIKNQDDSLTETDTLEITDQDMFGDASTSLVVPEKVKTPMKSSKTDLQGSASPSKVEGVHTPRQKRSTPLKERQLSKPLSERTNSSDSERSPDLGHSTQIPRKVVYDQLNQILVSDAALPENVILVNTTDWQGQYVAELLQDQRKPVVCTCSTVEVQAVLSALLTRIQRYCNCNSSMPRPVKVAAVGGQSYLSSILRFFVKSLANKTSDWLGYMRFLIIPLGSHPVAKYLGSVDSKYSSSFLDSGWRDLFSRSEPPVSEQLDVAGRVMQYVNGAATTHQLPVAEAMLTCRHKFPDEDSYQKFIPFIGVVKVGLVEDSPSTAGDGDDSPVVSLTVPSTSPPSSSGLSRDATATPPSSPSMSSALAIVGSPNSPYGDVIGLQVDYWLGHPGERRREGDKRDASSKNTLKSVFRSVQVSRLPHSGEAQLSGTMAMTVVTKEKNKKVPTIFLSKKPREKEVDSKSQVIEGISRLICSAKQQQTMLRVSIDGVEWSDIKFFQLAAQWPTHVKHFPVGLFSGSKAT
inactive: [1] -0.02 | [2] 0.042 | [3] 0.033 | [4] 0.002 | [5] -0.014

MYLK (UniProt Q15746)
Sequence of UniProt Q15746 (Q15746 whole entry, looked up): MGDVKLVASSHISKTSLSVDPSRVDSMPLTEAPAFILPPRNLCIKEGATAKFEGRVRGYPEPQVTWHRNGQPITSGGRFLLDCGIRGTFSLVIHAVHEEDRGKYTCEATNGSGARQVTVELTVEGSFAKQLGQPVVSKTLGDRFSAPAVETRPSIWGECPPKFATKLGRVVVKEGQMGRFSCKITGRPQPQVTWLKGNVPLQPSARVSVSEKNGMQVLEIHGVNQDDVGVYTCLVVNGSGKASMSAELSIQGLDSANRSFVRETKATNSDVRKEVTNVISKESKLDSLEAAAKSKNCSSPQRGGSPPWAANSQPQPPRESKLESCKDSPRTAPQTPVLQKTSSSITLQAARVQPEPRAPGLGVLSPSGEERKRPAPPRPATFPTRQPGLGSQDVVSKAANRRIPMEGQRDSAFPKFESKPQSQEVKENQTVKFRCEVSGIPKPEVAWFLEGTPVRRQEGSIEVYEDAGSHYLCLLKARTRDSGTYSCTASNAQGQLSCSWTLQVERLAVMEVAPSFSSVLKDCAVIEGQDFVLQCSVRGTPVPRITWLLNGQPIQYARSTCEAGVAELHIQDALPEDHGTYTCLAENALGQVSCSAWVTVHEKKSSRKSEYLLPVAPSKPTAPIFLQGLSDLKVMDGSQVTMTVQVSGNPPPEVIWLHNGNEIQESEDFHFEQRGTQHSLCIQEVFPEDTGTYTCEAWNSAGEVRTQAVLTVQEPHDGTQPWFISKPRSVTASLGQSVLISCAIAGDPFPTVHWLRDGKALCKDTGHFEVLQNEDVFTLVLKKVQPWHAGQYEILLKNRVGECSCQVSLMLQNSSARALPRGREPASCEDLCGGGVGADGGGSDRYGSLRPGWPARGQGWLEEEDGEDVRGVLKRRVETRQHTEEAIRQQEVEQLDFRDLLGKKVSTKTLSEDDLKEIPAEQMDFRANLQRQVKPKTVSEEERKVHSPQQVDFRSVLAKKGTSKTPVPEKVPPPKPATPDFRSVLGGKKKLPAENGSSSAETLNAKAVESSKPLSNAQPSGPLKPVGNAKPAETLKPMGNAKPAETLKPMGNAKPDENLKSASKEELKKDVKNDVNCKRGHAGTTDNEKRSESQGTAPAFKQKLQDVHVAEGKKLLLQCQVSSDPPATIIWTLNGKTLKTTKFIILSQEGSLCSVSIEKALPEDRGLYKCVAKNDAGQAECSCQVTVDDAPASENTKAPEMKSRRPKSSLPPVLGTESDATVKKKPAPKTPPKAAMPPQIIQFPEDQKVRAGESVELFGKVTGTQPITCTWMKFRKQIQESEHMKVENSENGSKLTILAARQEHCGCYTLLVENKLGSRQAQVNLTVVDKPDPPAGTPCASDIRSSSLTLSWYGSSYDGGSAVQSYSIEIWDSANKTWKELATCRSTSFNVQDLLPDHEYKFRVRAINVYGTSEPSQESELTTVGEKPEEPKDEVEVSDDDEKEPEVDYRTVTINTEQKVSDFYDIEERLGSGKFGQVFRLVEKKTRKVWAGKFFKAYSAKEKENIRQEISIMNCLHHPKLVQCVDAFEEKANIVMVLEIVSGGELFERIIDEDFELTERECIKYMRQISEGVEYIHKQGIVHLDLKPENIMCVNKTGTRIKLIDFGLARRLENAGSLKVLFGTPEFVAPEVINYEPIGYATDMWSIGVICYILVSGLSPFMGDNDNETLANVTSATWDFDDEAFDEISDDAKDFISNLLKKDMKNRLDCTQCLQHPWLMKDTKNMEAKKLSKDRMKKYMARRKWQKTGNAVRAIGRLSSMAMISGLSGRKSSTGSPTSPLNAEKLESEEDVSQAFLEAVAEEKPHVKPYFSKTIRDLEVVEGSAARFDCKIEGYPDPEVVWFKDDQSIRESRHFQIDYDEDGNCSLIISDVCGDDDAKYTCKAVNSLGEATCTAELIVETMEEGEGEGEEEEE
inactive: [1] -0.08 | [2] -0.053 | [3] 0.096 | [4] 0.118 | [5] -0.21

NCAPG (UniProt Q9BPX3)
inactive: [1] -0.033 | [2] 0.019 | [3] 0.101 | [4] -0.002 | [5] -0.002

MYH10 isoform 3 (UniProt P35580)
inactive: [1] -0.003 | [2] 0.043 | [3] 0.056 | [4] -0.023 | [5] -0.013

NDUFB8 (UniProt O95169)
inactive: [1] 0.049 | [2] 0.045 | [3] 0.02 | [4] -0.002 | [5] 0.089

NASP (UniProt P49321)
inactive: [1] -0.009 | [2] 0.049 | [3] 0.054 | [4] -0.022 | [5] 0.013

NOP53 (UniProt Q9NZM5)
inactive: [1] 0.103 | [2] -0.332 | [3] -0.415 | [4] 0.353 | [5] 0.097

MRPS27 isoform 2 (UniProt Q92552)
inactive: [1] -0.063 | [2] 0.04 | [3] 0.01 | [4] 0.035 | [5] -0.059

MRPS35 (UniProt P82673)
inactive: [1] -0.011 | [2] -0.03 | [3] -0.033 | [4] 0.143 | [5] -0.004

NRDC isoform 2 (UniProt O43847)
inactive: [1] -0.058 | [2] 0.04 | [3] 0.037 | [4] -0.023 | [5] 0
